# Laboratory results published in PubChem BioAssay (NCI).
# About 79,000 compounds went through this panel and 15% of them were active in at least one assay; those are over-represented in the sample as a whole. A number with no mark means an inactive call. The source made the active and inactive calls. Cut-off read from the data, not from the text of the source: active = growth inhibition above about 70%; inactive = the rest.
# How the values were obtained:
# [1] = NCI Yeast Anticancer Drug Screen. Data for the rad50 strain (AID 155);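 note: 0% = growth of vehicle-only cultures of the same strain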; settings: S. cerevisiae rad50 strain growth inhibition; at 50.0 µM; stronger effect = higher value
# Outline: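 A DNA repair-deficient yeast mutant serves as the test organism; compound-induced growth inhibition is calculated against vehicle-treated cells.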
# [2] = NCI Yeast Anticancer Drug Screen. Data for the mec2-1 strain (AID 157); settings: S. cerevisiae mec2-1 strain, at 50.0 µM, stronger effect = higher value
# Outline: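 Cells of the genetically defined mec2-1 yeast strain are incubated with test compound. Inhibition of growth is calculated against vehicle-treated controls.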
# [3] = NCI Yeast Anticancer Drug Screen. Data for the sgs1 mgt1 strain (AID 161);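 note: 0% = growth of cultures given vehicle only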; settings: S. cerevisiae sgs1 mgt1 strain, at 50.0 µM, stronger effect = higher value
# Outline: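 Genetically altered yeast, compound exposure, growth inhibition relative to vehicle.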
# [4] = NCI Yeast Anticancer Drug Screen. Data for the cln2 rad14 strain (AID 165);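 note: 0% = growth equal to vehicle treated cultures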; settings: S. cerevisiae cln2 rad14 strain, at 50.0 µM, stronger effect = higher value
# Outline: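 The screen exposed genetically defined yeast (cln2 rad14) to test compounds and scored growth inhibition relative to vehicle-treated controls.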
# [5] = NCI Yeast Anticancer Drug Screen. Data for the bub3 strain (AID 167); settings: S. cerevisiae bub3 mutant strain, at 50.0 µM, stronger effect = higher value
# Outline: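 Inhibition values come from growth of compound-treated mutant yeast normalised to vehicle-treated controls.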
# [6] = NCI Yeast Anticancer Drug Screen. Data for the mlh1 rad18 strain (AID 175); settings: S. cerevisiae mlh1 rad18 strain growth inhibition; at 50.0 µM; stronger effect = higher value
# Outline: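 Compound-treated yeast growth, normalised to vehicle controls. Strain bears defined DNA repair mutations.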
Structure (SMILES),growth inhibition [1],growth inhibition [2],growth inhibition [3],growth inhibition [4],growth inhibition [5],growth inhibition [6]
COc1cc(O)c(OC)c(O)c1C(C)=O,-3.5%,-11.2%,-17.4%,-19.7%,2.25%,-0.65%
COC(=O)c1ccc(N(C)CCC(=O)COC(C)=O)cc1,17.9%,9.7%,12%,-10.2%,7.6%,10.3%
C=CCc1cc(C(=O)O)ccc1OC,-36.4%,-23.6%,-16.1%,-1.7%,-30.4%,-13.9%
CC1(C)CCC2(CO)C(=C3C=CC4C5(C)CCC(O)C(C)(CO)C5CCC4(C)C3(C)CC2O)C1 (configuration not stated),0.45%,-31.8%,-0.75%,-3.35%,-9.5%,11.4%
O/N=C/c1ccccc1O,14.9%,-19.1%,-0.3%,9.65%,-7.85%,10.2%
O=C(O)c1cccc2c1-c1ccc(NC(=O)C(Cl)Cl)cc1C2=O,31%,-1.65%,-6.85%,-5.7%,16.1%,12.1%
COc1cc(C(=O)N2CCCCCCC2)cc(OC)c1OC,-13.8%,38.5%,10.9%,-19.7%,28.7%,-6.45%
CC12CCC(=O)C=C1CCC1C2C(=O)CC2(C)C1CCC2(O)C(=O)Cn1c(=O)[nH]cc(F)c1=O (configuration not stated),5.95%,-5.8%,3.55%,5.65%,-0.85%,2.3%
Cn1c(=O)c(C(=O)NC23CC4CC(CC(C4)C2)C3)c(O)c2ccccc21,-44.2%,-37%,-46.5%,-16.3%,-53%,-19.9%
N/C(=N\N=C\C1CC2C=CC1C2)NO (configuration not stated),5.3%,-11.4%,-9.8%,-0.05%,-16.6%,-4.55%
COc1ccccc1OC(C)=O,-5.2%,-14.4%,-2.3%,-8.2%,-1.35%,17.9%
CCOc1ccc(N=C2NC(=O)C(CC(=O)Nc3ccc(Cl)cc3Cl)S2)cc1 (configuration not stated),15%,15.3%,-7.4%,-51.9%,-6%,27.2%
C[N+]1(C(CO)Cc2c[nH]c3ccccc23)Cc2ccccc2C1 (configuration not stated),10.6%,14.6%,-19.1%,-8.35%,-65.5%,-5.7%
Cc1ccc(N=NC(C2=NC(=O)CS2)c2nc3ccccc3[nH]2)cc1 (configuration not stated),-55%,-31%,-52.8%,-44.8%,-56%,-73.8%
CCC(C)C(NS(=O)(=O)Cc1ccccc1)C(=O)O (configuration not stated),-3.85%,16.4%,3.05%,10.9%,-10.3%,6.8%
O=C1CN(CCN2CCCCC2)CC(=O)N2Cc3ccccc3CN12,-10.1%,2.85%,12.1%,-1.55%,7.8%,14.2%
CC(=O)OCC1OC(OC(C)=O)C(NS(=O)(=O)c2ccc(C)cc2)C(OC(C)=O)C1OC(C)=O (configuration not stated),18.3%,4.25%,18.1%,17.8%,-3.65%,-4.65%
CCCCC(=O)NCCNC(=O)CCCC,-0.5%,7%,-1.8%,-18.6%,14.2%,9.55%
O=C(CN1CCN(c2ccccc2)CC1)n1nnc2ccccc21,-9.4%,-3.9%,-3.6%,-13.8%,-31.5%,-6%

Structure (SMILES),growth inhibition [1],growth inhibition [2],growth inhibition [3],growth inhibition [4],growth inhibition [5],growth inhibition [6]
O=C(Cn1c(-c2ccccc2)cc2ccccc21)N1CCOCC1,-0.45%,-32.9%,-39%,-18.1%,1.65%,-28.1%
Cc1cc2nc3c(N)ccc(N)c3nc2cc1N,5.2%,4.3%,-0.65%,-17.6%,-29.1%,-7.7%
Cc1c([N+](=O)[O-])cc(C(C)(C)C)c(OC(=O)Nc2cccc(Cl)c2)c1[N+](=O)[O-],60.7%,74% (active),79.7% (active),23.1%,39.1%,72.3% (active)
c1ccc2c3c(cc(CCc4cc5c(c6ccccc46)CCCC5)c2c1)CCCC3,-9.8%,-18.3%,-5.65%,-16%,-8.9%,-4.2%
COc1cc2ccncc2cc1O,-7.25%,-18.4%,-26.3%,-4.25%,9.45%,-16.1%
CCC(C(=O)O)c1cccc2c(C)ccc(C)c12 (configuration not stated),8.25%,3.55%,21.4%,23.2%,7.7%,8.15%
O=C1/C(=C/c2ccc(Cl)cc2)CCC1CNc1ccc(Cl)cc1 (configuration not stated),17.1%,0.25%,-15.6%,-2.8%,-16.2%,-43.1%
CC1([N+](=O)[O-])COC2(CCCCC2)OC1,18.2%,9.75%,-6.1%,-22.1%,4.3%,24.2%
NCCCOc1ccccc1,-3.6%,-7.8%,-5.1%,-10.3%,-7.05%,-9.35%
COC(=O)C(C(=O)C(=O)Nc1ccc([N+](=O)[O-])cc1)c1nc2ccc([N+](=O)[O-])cc2[nH]c1=O (configuration not stated),8.95%,-3.1%,-32.5%,-41.2%,-0.85%,8.75%
C=CC(C)n1cnc2c1c(=O)n(C)c(=O)n2C (configuration not stated),-5.1%,-9.35%,-11.2%,-35%,-5.4%,2.8%
CC(C)(Oc1ccc2c(=O)cc(-c3ccc(Cl)cc3)oc2c1)C(=O)Nc1c(Cl)cccc1Cl,16.4%,-20.1%,6.45%,-14.9%,2.75%,16.8%
COc1ccc(/C=C/c2nc(=S)[nH][nH]2)cc1OC,-18.1%,-21.5%,12.7%,12.3%,25.1%,-3.1%
CCOC(=O)CCc1cnc[nH]1,-60.5%,-8.95%,-3.05%,-14.1%,-4.55%,-0.75%
CCCC1([N+](=O)[O-])CCC(C)(O)C(C(C)=O)C1 (configuration not stated),-4.3%,-3.8%,0.9%,-3.35%,-4.8%,17.4%
Cc1cccc(C)c1NC(=O)C(=O)C(C#N)c1c(Cl)cccc1Cl (configuration not stated),-38%,5.2%,16.4%,-25.2%,-4.85%,10.7%
O=[N+]([O-])c1ccc(-c2nnn(C3CC3)c2N2CCCCC2)cc1,-7.85%,-5.6%,-3.4%,-0.5%,-4.35%,5.15%
CC(C)C1CCC2(CC1)CCN(CCCN(C)C)CC2,-4.65%,25.3%,9.15%,-23.6%,7.25%,-7.65%
